84 compounds from PubChem BioAssay AID720553 (National Center for Advancing Translational Sciences (NCATS), 2013) can be followed below.

The structures appear in SMILES notation. Screen size: about 340,000 compounds; about 3,300 (0.97%) were called active. This is one part of a sample in which actives are shown more often than they occur. Values without a mark were called inactive.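 The calls were made as follows: active = maximum activity change below -70%; inconclusive = maximum activity change from -70% to -50%; inactive = maximum activity change above -50%.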
% is scaled to controls: 0 for no effect and ±100 for the full control effect.

The test system of this experiment is Potassium voltage-gated channel subfamily H member 2, brain isoform KCNH2 3.1 (human). Description: qHTS for Inhibitors of KCHN2 3.1: Mutant qHTS. Conditions: U2OS KCNH2 3.1, thallium flux FluxOr; active compounds read low. In outline:
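Normalized rate constant (relative to positive and negative DMSO controls) derived from a 2 min kinetic fluorescence read after stimulation; U2OS cells expressing the 3.1 isoform via virus at 1.77 x 10^8 /mL.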
(qHTS replaces the single test concentration by a dilution series.)
For the compound `CCOc1cc(/C=N/NC(=O)CN2CCCCC2)ccc1O`, the activity change was 1.68%.
In the case of `c1ccc(C2c3[nH]c4ccccc4c3CCN2Cc2cccn2-c2cccnc2)nc1` (centres undefined) it was 7.54%; in that of `O=C(C(c1ccccc1)c1ccccc1)N1CCN(CC(O)COc2ccccc2)CC1` (centres undefined), -70.2% (active).
In the case of `C=CCn1c(SCC(=O)NC23CC4CC(CC(C4)C2)C3)nc(O)cc1=O` it was 30.9%.
As to `c1ccc(CNCc2ccc(CNCc3ccccc3)cc2)cc1`, the activity change is 1.02%.
Take `COc1cc(C(=O)NCCOC(=O)c2cccc(N(C)C)c2)cc(OC)c1OC`: the activity change is -77.8% (active).
In the case of `COc1ccccc1NC(=O)C1=C(C)Nc2nc3ccccc3n2C1c1cccs1` (centres undefined) it was 1.01%; in that of `CSc1ncc(C(=O)NCCCc2ccccc2)c(C)n1`, 17.9%; in that of `COc1ccc(NC(=O)CN(C)C(=O)c2cccc(S(=O)(=O)N3CCN(c4ccccc4)CC3)c2)cc1`, -101% (active).
Take `COc1ccc(NC(=O)c2cc(-c3ccc(C)o3)nc3ccccc23)cc1`: the activity change is -28.1%.
For the compound `COc1ccc(/C=C(\NC(=O)c2ccccc2)C(=O)NCCN2CCOCC2)cc1OC`, the activity change is -4.51%.
The same measure for `COCCNC(=O)c1ccc(N2CCC3(CC2)OCCO3)c([N+](=O)[O-])c1`: 1.85%; for `C=CCN1CCN(c2ccncc2S(=O)(=O)N2CCN(C)CC2)CC1`: -3.97%; for `COc1ccc(C(=O)OCC(=O)Nc2cc(C)on2)cc1F`: -0.754%.
In the case of `COc1ccc(CCNC(=O)COC(=O)C2CCCCC2)cc1` it was 8.75%; in that of `C#CCOCCOCCOCCNc1nc(N2CCN(C(=O)[C@H](Cc3ccc(O)cc3)n3cc(C(N)CC(C)C)nn3)CC2)nc(N2CCN(C(=O)[C@H](CCC(=O)O)n3cc(C(N)[C@H](C)CC)nn3)CC2)n1` (some centres undefined), -84.4% (active).
For the compound `O=[N+]([O-])c1ccc(N2CCN(CC(O)COc3ccccc3)CC2)cc1` (centres undefined), the activity change is -90.3% (active).
Regarding `CCOC(=O)c1cc(-c2sc(NC(=O)c3ccccc3)nc2C)n(Cc2ccccc2)n1`, the activity change was -4.02%.
In the case of `COc1ccc(CN2CCC(n3nccc3NC(=O)CCCc3ccccc3)CC2)cc1C` it was -86.2% (active); in that of `O=C(/C=C/c1ccc(Cl)cc1)N1CCN(c2ccccc2[N+](=O)[O-])CC1`, -108% (active); in that of `COc1cc(NC(=O)C2=C(C)OCCS2)c(Cl)cc1C(=O)NCCCN1CCCC(C)C1` (centres undefined), -7.47%.
In the case of `Cc1ccc([C@H]2N[C@]3(CCCN(Cc4ccccc4)C3=O)[C@H]3C(=O)N(Cc4ccccc4)C(=O)[C@@H]23)cc1`, the activity change was 4.9%.
As to `Cc1ccc(Cc2c(-c3ccc(C)cc3)nc3c4ccccc4ccn23)cc1`, the activity change is -46.3%.
The same measure for `Cc1ccc(OCC(=O)Nc2ccccc2C(=O)NC2CC2)cc1`: 21%; for `O=C(CSc1nnc(-c2cccnc2)n1Cc1ccco1)c1ccc(Cl)c(Cl)c1`: -12.1%; for `CSCCC(NC(=O)COc1ccccc1)C(=O)OCCOc1ccc(F)cc1` (centres undefined): -11.8%.
For `COc1ccc(C2C(C#N)=C(N)Oc3n[nH]c(C)c32)cc1CN1CCN(c2ccc(F)cc2)CC1` (centres undefined), the activity change is -93.4% (active).
In the case of `COc1ccccc1-n1c(SCC(=O)Nc2ccc(Cl)cc2)nc(O)c(Cc2ccccc2)c1=O` it was 4.83%; in that of `CCOc1ccc(NC(=O)CN(C)C(=O)c2cccc(S(=O)(=O)N3CCCC3)c2)cc1OCC`, 0.537%; in that of `O=C1CC[C@H](O)CCN1[C@H](CSc1ccc(Br)cc1)Cc1ccccc1`, 8.81%.
In the case of `CCOc1ccc(NS(=O)(=O)c2ccc(C(=O)NCC3CCCO3)cc2)cc1` (centres undefined) it was 3.29%; in that of `O=C(c1ccc(N2CCOCC2)c([N+](=O)[O-])c1)N1CCN(c2ccccc2F)CC1`, 1.08%; in that of `C[C@H](NC(=O)c1nc[nH]c1C(=O)NCC(=O)OC(C)(C)C)C(=O)OCc1ccccc1`, -109% (active).
The same measure for `O=C(CSc1nnc(-c2ccccn2)n1-c1ccccc1)Nc1ccc2c(c1)OCO2`: 2.89%; for `Cc1ccc(S(=O)(=O)N2CCOCC2)cc1NC(=O)c1ccncc1`: 0.781%; for `C#CC(CCN1CCCCC1)(OC)c1ccccc1` (centres undefined): 58.1%.
In the case of `CCCC[C@@H]1CN=C(N)N1CCc1cccc(F)c1`, the activity change is 17.6%.
Take `O=S(=O)(c1cccs1)N1CCN(Cc2ccccc2)CC1`: the activity change is -4.85%.
The same measure for `CC1CCCC(NC(=O)COC(=O)c2ccccc2C(=O)N(C)C2CCCCC2)C1C` (centres undefined): 7.73%; for `Cc1ccc(C(CNC(=O)Nc2ccccc2)N2CCN(C)CC2)cc1` (centres undefined): -194% (active).
On to `COc1cccc(/C=N/NC(=O)C(=O)N2CCCC2)c1`, for which the activity change is -74.7% (active).
For `COc1ccc(S(=O)(=O)N2CCC(C(=O)NCCC(=O)NCCc3cccc(F)c3)CC2)cc1`, the activity change is -0.519%.
In the case of `C[C@H]1CN([C@@H](C)CO)C(=O)CCCn2nncc2CO[C@@H]1CN(C)S(=O)(=O)c1cccc(C#N)c1` it was -3.59%; in that of `CCN(CC)C(=O)C1=C(C)N(Cc2ccc(F)cc2)C(=O)C(CC(=O)NCc2cccc3ccccc23)C1` (centres undefined), 10.8%; in that of `O=C(COc1ccc([N+](=O)[O-])cc1Cl)Nn1cnnc1`, -17.4%.
For `O=NN(CCCl)C(=O)NCCc1cccc[n+]1[O-]`, the activity change is -3.54%.
For the compound `CCOc1ccc(NC(=O)CN2CCN(CC(=O)Nc3ccc(OC)cc3)CC2)cc1`, the activity change is -89.9% (active).
In the case of `Cc1ccc(OCc2n[nH]c(=S)n2-c2ccccc2)cc1` it was -4.15%; in that of `CC1=C(C(=O)N2CCOCC2)CC(CC(=O)NCCN2CCOCC2)C(=O)N1CCC1=CCCCC1` (centres undefined), 16%.
The same measure for `COc1ccc(NC(=O)N(C)C[C@H]2Oc3ncc(C#C[C@@H](C)O)cc3C(=O)N([C@H](C)CO)C[C@H]2C)cc1`: -1.97%; for `Cc1ccc(NC(=O)c2ccc(Oc3ncccn3)cc2)cc1`: 10.8%.
For the compound `O=C(Nc1ccnn1C1CCN(Cc2cccc(OCCO)c2)CC1)C1CCCC1`, the activity change was 5.49%.
`COC(=O)C[C@H]1C[C@@H]2c3cc(N(C)C)ccc3O[C@@H]2[C@H](CO)O1`: the activity change was 2.06%.
Regarding `CC(C)c1c(C(=O)N/N=C/c2ccc(-c3ccccc3)cc2)nnn1-c1nonc1N`, the activity change was -1.92%.
Regarding `Cc1ccc(C)c(NC(=S)NNC(=S)Nc2ccc(C(C)C)cc2)c1`, the activity change is -96.6% (active).
In the case of `Cc1ccc(S(=O)(=O)N2C[C@H]3n4c(=O)ccc(=O)n4C[C@H](OC(=O)NC4CCCC4)[C@@]3(O)C2)cc1` it was -5.45%; in that of `CNC(=O)C1CCN(S(=O)(=O)c2c(C)noc2/C=C/c2cccc(C)c2)CC1`, -0.856%; in that of `CCc1c(N=O)c(-c2ccccc2)n(O)[n+]1[O-]`, -12.8%.
The same measure for `O=C1c2ccccc2C(=O)c2c1cccc2N1CCN(CCO)CC1`: -26.5%; for `CCC(O)C1CCN(Cc2cn(-c3ccc(OC)cc3)nc2-c2cccc(F)c2)CC1` (centres undefined): -90.7% (active); for `N#CCCN(C(=S)Nc1ccc(Cl)c(Cl)c1)C1CCCCC1`: -7.86%.
With `O=C(NCCS(=O)(=O)N1CCN(c2ccccc2)CC1)c1cc(=O)c2ccccc2o1`, the activity change is 5.39%.
In the case of `O=C(NC1CCN(Cc2ccccc2)CC1)c1cc(Br)c(Br)[nH]1` it was 0.925%.
As for `O=C(Nc1cccc(C(=O)O)c1)/C(=C\c1ccccc1)NC(=O)c1ccc(Br)o1`, the activity change was 3.42%.
The same measure for `C[C@H]1CN(c2ccc(Br)cc2)C(=O)[C@@H]1CC(=O)Nc1ccc(Br)cc1`: 0.444%.
Take `Cc1cccc(S(=O)(=O)N(C)C[C@H]2OCc3cnnn3CCCC(=O)N([C@@H](C)CO)C[C@H]2C)c1`: the activity change is 36.2%.
`O=C(N/C(=C\c1ccc([N+](=O)[O-])cc1)C(=O)N1CCCCC1)c1ccco1`: the activity change was -4.37%.
As for `CCn1c(CNS(=O)(=O)c2ccc(Cl)cc2)n[nH]c1=S`, the activity change was -7.51%.
On to `O=C(Nc1ccc(Cl)cn1)c1ccccc1-c1ccccc1`, for which the activity change is -14.9%.
For `O=C(Nc1cccc2ccccc12)NC1CC1`, the activity change was -0.285%.
The same measure for `O=C(NCCCN1CCN(c2ccc(F)cc2)CC1)Nc1ccc([N+](=O)[O-])cc1`: -86.7% (active); for `Cc1ccc(-c2ccc(CN3C(C)C(=O)N(Cc4cn(CCC5OCCCO5)nn4)CCS3(=O)=O)cc2)cc1` (centres undefined): -4.85%; for `C[C@H]1CCC(=O)N([C@H](CSc2ccccc2)Cc2ccccc2)CC1`: 2.57%.
For the compound `COc1cc2[nH]c(=O)n(Cc3ccc(C(=O)NC4CCN(Cc5ccccc5)CC4)cc3)c(=O)c2cc1OC`, the activity change was -8.47%.
In the case of `Cc1cc(Cl)ccc1C(=O)C1CCCN(C(=O)c2ccc3c(c2)OCO3)C1` (centres undefined) it was 1.67%; in that of `Cc1cn([C@H]2C[C@H](O)[C@@H](CNC(=O)[C@H](N)Cc3cccnc3)O2)c(=O)[nH]c1=O`, 0.448%.
For the compound `CSc1ncnc2c1ncn2CCCNCc1cccs1`, the activity change was 3.07%.
`Cc1ccc(C(=O)Nc2ccccc2-c2ccccc2)cc1S(=O)(=O)Nc1ccccc1`: the activity change was -81.2% (active).
With `Cc1noc(/C=C/c2ccco2)c1S(=O)(=O)N1CCC(C(=O)N2CCc3ccccc32)CC1`, the activity change was -11.8%.
As for `O=C(CN1CCN(C(=O)c2ccco2)CC1)Nc1ccc2c(c1)OCO2`, the activity change was 0.979%.
On to `Cc1ccc(C(=O)OCC(=O)NC2CCCCCCC2)cc1C`, for which the activity change was 8.83%.
The same measure for `O=Nc1c(O)cc(O)c2ccccc12`: 4.37%.
Regarding `CCN(CC)C(=O)C1=C(C)N(Cc2ccccc2)C(=O)C(CC(=O)NC(c2ccccc2)c2ccccc2)C1` (centres undefined), the activity change is 0.781%.
In the case of `Cc1cc(C)c2cc(C#N)c(N3CCNCC3)nc2c1` it was 15.5%.
